In the library only some 7.3% were active in any assay of this set; here they are far more common.
KinaseGlo FLuc: Kinase-Glo luciferase inhibition (counter-screen). 200,000 compounds, 0.28% hits. Potency, µM (series often up to 38.3 µM), inactives show top-dose activity change, negative = inhibition, actives largely listed as inhibitors. AID 1379. Kinase-Glo luciferase, ATP luminescence, 8 min; further: on the % scale 0 is the no-effect control and ±100 the full control effect; nearly all actives have a fitted effect of over 60% in size
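Compounds were added to a substrate mix at pH 7.2 (50 mM imidazole, 10 uM ATP, within the enzyme's linear range), followed by Kinase-Glo detection reagent; luminescence was measured after 8 minutes at ambient temperature.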
SMN2 splice enh: increases expression of the SMN2 splice variant. AID 1458. HEK293 SMN2-luciferase splicing reporter, luminescence, 30-36 h. 210,000 compounds, 2.8% hits. Potency, µM (series often up to 46.1 µM), for inactives: at the top dose activity change, positive = activation, hits mostly activators; further: % of control where 0% means no effect; nearly all actives have a fitted effect of over 55% in size
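HEK293 cells carry an SMN2 […]–luciferase reporter in which exon 7 inclusion puts luciferase in frame. Cells were plated 10-12 h before compound addition, then incubated 30-36 h at 37C. ONE-Glo luminescence was read; sodium butyrate at 4.5 mM final served as control.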
NPC1 promoter act: activates the NPC1 promoter; AID 485313; Potency, µM (top dose mostly 9.22 µM), without a hit: top-dose activation, hits mostly activators; Huh7 NPC1 promoter luciferase reporter, 24 h; 320,000 compounds, 2.4% hits; further: % of control where 0% means no effect; nearly all actives have a fitted effect of over 60% in size
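Cells: Huh7 expressing luciferase under the NPC1 promoter, 1500/well. Seeded 2 h, compound added, incubated 24 h at 37 °C. Luciferase reagent, 10 min ambient, then luminescence.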
FLuc counter: inhibits or activates purified firefly luciferase, miR-21 counter-screen. P08659. purified FLuc, Km substrates, luminescence inhibition. Potency, µM (top dose mostly 57.5 µM), without a hit: top-dose activity change, negative = inhibition, hits mostly inhibitors. 360,000 compounds, 6.9% hits;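 further: plate controls were vehicle for no effect and reference inhibitor for full effect; nearly all actives have a fitted effect of over 55% in size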
Target sequence (P08659 whole entry, looked up): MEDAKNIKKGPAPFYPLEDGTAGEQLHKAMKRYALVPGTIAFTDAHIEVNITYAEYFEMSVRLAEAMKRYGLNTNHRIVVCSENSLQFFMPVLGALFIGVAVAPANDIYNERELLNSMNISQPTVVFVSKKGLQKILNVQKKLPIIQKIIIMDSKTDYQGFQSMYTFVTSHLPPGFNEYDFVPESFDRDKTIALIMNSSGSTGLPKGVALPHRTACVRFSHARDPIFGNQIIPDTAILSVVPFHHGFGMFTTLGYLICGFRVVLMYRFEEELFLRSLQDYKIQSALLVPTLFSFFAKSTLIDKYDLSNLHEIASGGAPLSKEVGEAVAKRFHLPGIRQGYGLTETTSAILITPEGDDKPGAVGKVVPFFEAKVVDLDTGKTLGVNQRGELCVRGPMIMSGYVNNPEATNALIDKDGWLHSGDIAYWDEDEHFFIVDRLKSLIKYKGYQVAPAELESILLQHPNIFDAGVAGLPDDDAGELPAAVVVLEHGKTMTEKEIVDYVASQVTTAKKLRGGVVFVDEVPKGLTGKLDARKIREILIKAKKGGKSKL
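Biochemical qHTS of compounds, final roughly 60 µM downward over six points, against 10 nM purified firefly luciferase using Km concentrations of substrates (10 uM D-luciferin, 10 uM ATP) in Tris acetate pH 7.5 buffer; luminescence output.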
Rab9 prom act: activates the Rab9 promoter | Huh7 Rab9 promoter-luciferase reporter, luminescence, 24 h | Potency, µM (top dose mostly 9.22 µM), for the others: at the top dose activation, negative = inhibition, most hits filed as activators | 320,000 compounds, 2.8% hits; further: % of control where 0% means no effect; nearly all actives have a fitted effect of over 60% in size
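Rab9 promoter-driven luciferase in stably transfected Huh7 cells; 1500 cells/well rested 2 h, exposed to compound in DMSO for 24 h at 37 °C, 5% CO2. Luminescence read 10 min after adding luciferase reagent at ambient temperature.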
Active calls of the source: *; u = inconclusive; x = not tested or not shown; [ ] = dose if it differs, or a comment. The call rests on the fitted dose curve; in most records, active means well fitted curve in the direction sought with a large enough effect; inconclusive means small, poorly fitted or top-dose-only effect, or another doubt; inactive means no such curve, though single readings can be large; an effect the other way counts as inactive or inconclusive. Potency means the concentration at half of the fitted maximal effect.

SMILES	KinaseGlo FLuc	SMN2 splice enh	NPC1 promoter act	FLuc counter	Rab9 prom act
O=[N+]([O-])c1cccc(-c2cn3nc(-c4ccccc4)c(-c4ccccc4)nc3n2)c1	x	x	-5.2%	1.2%	1.9%
CN(C)c1ccc(N=Nc2ccccc2C(=O)OCC(=O)N2CCCC2)cc1	1.1%	u	15.4%	2.13µM*	-0.4%
CCOC(=O)c1cc(CC)sc1NC(=O)c1cc(OCC)c(OCC)c(OCC)c1	-1.9%	-18.1%	-0.9%	2.9%	-4.4%
CCC(=O)Nc1cc(C(=O)OCC(=O)c2ccc(Cl)cc2Cl)ccc1C	-3.1%	17.4%	-4.2%	2.13µM*	-0.7%
CCCCCOc1ccc(NC(=O)Cn2c(-c3cncs3)nc3ccccc32)cc1	x	32.0%	x	1.2%	x
Nc1c(C(=O)Nc2ccccc2Cl)c2ccccn2c1C(=O)c1ccc(Cl)cc1	x	-2.7%	x	1.2%	x
CC(=O)c1cccc(NC(=O)c2ccc(C)c(S(=O)(=O)N3CCOCC3)c2)c1	x	x	-2.1%	-2.1%	-2.3%
Cc1nc(C)c(-c2csc(Nc3ccccn3)n2)s1	x	x	0.562µM*	2.39µM*	0.501µM*
COCCCNC(=O)c1sc2nc3n(c(=O)c2c1C)CCC3	x	x	x	3.8%	x
c1ccc(CSc2nnc(Cc3ccccc3)o2)cc1	-2.0%	u	18.9%	23.9µM*	u
CCOC(=O)C1(Cc2cccc(OC)c2)CCCN(C(=O)c2cc(C)on2)C1 (stereo unspecified)	x	x	u	12µM*	3.16µM*
Fc1ccccc1/C=C/c1ccc2ccccc2n1	u	0.891µM*	3.98µM*	0.151µM*	2.24µM*
C=CCn1c(SCC(=O)Nc2cc(C)on2)nc2sc3c(c2c1=O)CCCC3	-2.8%	12.6µM*	-1.3%	-0.8%	-1.1%
CCOc1ccc(-n2nc3ccc(NC(=O)CC)cc3n2)cc1	x	x	u	2.69µM*	u
CCS(=O)(=O)C1=NSC2=NC(=O)/C(=C\c3ccc(OC(=O)c4ccco4)c(OC)c3)C(=N)N21	x	x	-4.7%	21.3µM*	2.1%
N#CC1=C(N)Oc2n[nH]c(-c3ccccc3)c2C12C(=O)Nc1ccccc12 (stereo unspecified)	-1.4%	5.62µM*	0.5%	-0.8%	-4.9%
COC(=O)Cc1ccc(NC(=S)N2CCCCC2C)cc1 (stereo unspecified)	-4.0%	5.8%	10.0%	4.78µM*	17.7%
O=C(NCCN1CCOCC1)c1cccs1	-1.8%	5.3%	11.5%	2.8%	7.7%
Cc1cc(=O)cc(C)n1-c1ccc(Cl)cc1	-1.8%	-4.8%	-0.6%	-0.8%	0.0%
O=c1c2oc3ccccc3c2n(Cc2cccc(F)c2)c(=O)n1Cc1ccc2c(c1)OCO2	x	x	x	4.5%	x
CCC1(c2ccc(Cl)cc2)NC(=S)N(c2ccc(C)c(C)c2)N1 (stereo unspecified)	x	x	13.1%	-15.4%	2.8%
COC(=O)c1ccc(NC(=O)CN(c2ccc3c(c2)OCO3)S(C)(=O)=O)cc1	2.9%	4.5%	-2.7%	-2.2%	-0.2%
CCOc1ccc(NC(=O)c2cccs2)c([N+](=O)[O-])c1	-0.6%	7.08µM*	u	u	1.58µM*
COc1cc(NC(=O)c2cnc(N)s2)cc(C(=O)Nc2cccc(C(F)(F)F)c2)c1	x	x	12.6%	12µM*	11.0%
CCCCN(C(=O)CSc1nnc(Nc2ccccc2)s1)c1c(N)n(CCC)c(=O)[nH]c1=O	-12.6%	x	-0.6%	15.1µM*	2.3%
SMILES	KinaseGlo FLuc	SMN2 splice enh	NPC1 promoter act	FLuc counter	Rab9 prom act
Cc1ccc(NC(=O)c2ccc3c(c2)OCO3)cc1Cl	x	x	0.562µM*	2.69µM*	0.794µM*
COc1ccc(CCCn2ncc3c2nc(N)n2nc(-c4ccco4)nc32)cc1	1.2%[39.9 µM]	x	x	x	x
CCOc1cc(/C=C/c2cc(C(=O)O)c3ccccc3n2)ccc1O	-3.1%	13.0%	0.9%	4.26µM*	2.3%
C/C=C/C1=Cc2ccccc2C(C(C(=O)OC)C(=O)OC)N1C(=O)OC (stereo unspecified)	-2.0%	-4.1%	x	x	x
CN(C)/C=C/C(=O)c1cccc([N+](=O)[O-])c1	-0.6%	7.9%	0.4%	0.0%	-31.5%
N#C/C(=C\c1ccc[nH]1)C(=O)c1ccccc1	x	x	-1.4%	16.9µM*	4.5%
CC(C)C[C@@H](C=O)NC(=O)[C@H](CC(C)C)NC(=O)[C@H](CC(C)C)NC(=O)OCc1ccccc1	x	-68.9%	x	x	x
O=C1NC(=Nc2ccc(Cl)cc2)/C(=C/c2ccco2)S1	-1.9%	u	-2.1%	-13.3%	-2.1%

Source: PubChem (National Center for Advancing Translational Sciences (NCATS))
